Measured values published in PubChem BioAssay (NCI).
The panel holds about 79,000 compounds, 15% with a hit somewhere; the sample as a whole holds those more often. Calls of active or inactive are those of the source. Cut-off read from the data, not from the text of the source: active = growth inhibition above about 70%; inactive = the rest.

Legend:
[1] = NCI Yeast Anticancer Drug Screen. Data for the rad50 strain (AID 155);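 note: 0% = growth of vehicle-only cultures of the same strain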; details: S. cerevisiae rad50 strain growth inhibition; at 50.0 µM; hits give high values
How it was run: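 Readout: growth inhibition relative to vehicle-treated cultures. Compound exposure was carried out in a genetically defined yeast strain deficient in DNA damage repair.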

[2] = NCI Yeast Anticancer Drug Screen. Data for the mec2-1 strain (AID 157); details: S. cerevisiae mec2-1 strain, at 50.0 µM, hits give high values
How it was run: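 Each compound was tested on mec2-1 yeast, a strain altered in DNA damage repair or cell cycle control. Growth inhibition is reported relative to vehicle.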

[3] = NCI Yeast Anticancer Drug Screen. Data for the sgs1 mgt1 strain (AID 161);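 note: 0% = growth of cultures given vehicle only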; details: S. cerevisiae sgs1 mgt1 strain, at 50.0 µM, hits give high values
How it was run: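 Test agents were incubated with a DNA-repair-mutant yeast strain. Growth was then read and compared against vehicle-treated controls.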

[4] = NCI Yeast Anticancer Drug Screen. Data for the cln2 rad14 strain (AID 165);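 note: 0% = growth equal to vehicle treated cultures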; details: S. cerevisiae cln2 rad14 strain, at 50.0 µM, hits give high values
How it was run: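 Test compounds were added to cln2 rad14 yeast cultures; inhibition of growth was then determined by comparison with vehicle treatment.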

[5] = NCI Yeast Anticancer Drug Screen. Data for the bub3 strain (AID 167); details: S. cerevisiae bub3 mutant strain, at 50.0 µM, hits give high values
How it was run: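 Readout: yeast growth inhibition, expressed relative to vehicle-only wells. The test organism is a mutant strain from a panel with lesions in DNA repair or checkpoint genes.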

[6] = NCI Yeast Anticancer Drug Screen. Data for the mlh1 rad18 strain (AID 175); details: S. cerevisiae mlh1 rad18 strain growth inhibition; at 50.0 µM; hits give high values
How it was run: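 Inhibition values reflect reduced growth of mutant yeast versus vehicle-treated controls following compound exposure; the mutations affect DNA damage repair.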

Measured: growth inhibition

NC1=C(O)C(=O)C(c2ccc(C3OC(N)=C(O)C3=O)cc2)O1 (centres undefined)
inactive: [1] -8.15% | [2] -17.6% | [3] -18.6% | [4] -0.3% | [5] -27.6% | [6] -3.5%

CC(C)CCOC(=O)c1ccccc1OC(=O)Nc1ccc(Cl)cc1[N+](=O)[O-]
inactive: [1] -18.9% | [2] -16.3% | [3] -20.4% | [4] -41.4% | [5] 0.05% | [6] -11.3%

Cc1ccc(/C(=C/CN2CC3CCC(CC3)C2)c2ccccc2)cc1
inactive: [1] -1.15% | [2] -4.5% | [3] 11.9% | [4] -14.3% | [5] 10.4% | [6] -13.8%

c1ccc2c(c1)Oc1ccccc1S2
inactive: [1] -14.2% | [2] -2.9% | [3] -0.15% | [4] 3.85% | [5] 7.35% | [6] -0.3%

C=C(C)C(C)(C)/C(C)=N\Nc1ccc([N+](=O)[O-])cc1[N+](=O)[O-]
inactive: [1] -0.15% | [2] -7.6% | [3] 6.2% | [4] -23.5% | [5] -0.15% | [6] -8.75%

Cn1c2c(c3ccccc31)C(=O)CC2(C)C
inactive: [1] -5.6% | [2] -4.8% | [3] -2.35% | [4] -18.2% | [5] -30.6% | [6] 2.15%

CN(C)c1ccc(/C=C/c2ccc(/C=C/c3ccc(N(C)C)cc3)cc2)cc1
inactive: [1] -15.1% | [2] -9.9% | [3] 5% | [4] 10.2% | [5] -11.4% | [6] 20.8%

CCCCCCCCCCCC(=O)N/N=C(\c1ccccc1)c1ccc(Cl)cc1
active: [1] 91.5% | [2] 88.2% | [3] 93.5% | [4] 86.9% | [5] 76.5% | [6] 91.3%

CC1OC(c2ccc3c(c2O)C(=O)C2=C(C3=O)C3(O)C(=O)CC(C)(O)CC3(O)C=C2)CC(O)C1O (centres undefined)
inactive: [1] -19.2% | [2] -23.1% | [3] -19.4% | [4] -8.1% | [5] -21.8% | [6] -5.5%

CC(=O)N1Cc2c(nc[nH]c2=O)C1C (centres undefined)
inactive: [1] -8.05% | [2] 27.4% | [3] -7.6% | [4] 14.9% | [5] 5.2% | [6] 0.45%

O=C(O)c1ccc2c(c1C(=O)O)C(=O)OC2(c1ccc(O)cc1)c1ccc(O)cc1
inactive: [1] -14.8% | [2] 11.7% | [3] -21.6% | [4] -21.8% | [5] -10.9% | [6] 4.85%

Cc1ccc(S(=O)(=O)c2ccc(C)cc2[N+](=O)[O-])c([N+](=O)[O-])c1
inactive: [1] -58.1% | [2] -52.1% | [3] -25.4% | [4] -6.2% | [5] -19.9% | [6] -44.6%

C/C(CC(=O)Nc1ccc(C)c(C)c1)=N\NC(N)=O
inactive: [1] -31.9% | [2] -28.6% | [3] -0.7% | [4] -5.35% | [5] -22% | [6] -24.2%

O=C(O)c1c(F)c(F)c(-c2c(F)c(F)c(C(=O)O)c(C(=O)O)c2F)c(F)c1C(=O)O
inactive: [1] 1.5% | [2] 5.5% | [3] -5% | [4] 7.05% | [5] 0.55% | [6] -6.45%

C=C(C(=O)O)C1CC[C@@]2(C)CCC[C@@](C)(O)C2C1 (some centres undefined)
inactive: [1] 21.1% | [2] -5.8% | [3] -7.75% | [4] 10.8% | [5] -3.35% | [6] 25.6%

O=C(O)C(Cl)(c1ccccc1)c1ccccc1
inactive: [1] -6.5% | [2] -13% | [3] 7.5% | [4] -19.9% | [5] 3.55% | [6] -12.8%

CC(=O)CCC1(C)CCCC(C)(C)CC1=O (centres undefined)
inactive: [1] -1.3% | [2] 5.15% | [3] 3.75% | [4] -9.55% | [5] -28% | [6] -12.2%

O=C1CCC(N2C(=O)C3CCCCC3C2=O)C(=O)N1 (centres undefined)
inactive: [1] -0.2% | [2] 12.3% | [3] 18.9% | [4] 1.7% | [5] 8.5% | [6] -14.5%

Cc1cc(N(CCC#N)CCC#N)ccc1N=Nc1cccc(C(=O)O)c1
inactive: [1] -40.4% | [2] -33.8% | [3] -10% | [4] -16.4% | [5] -33.8% | [6] -27.1%
